A short description of assay [1]: resazurin metabolic signal in HepG2 cells – cell-based, resazurin fluorescence, 24 h, PK04 Diversity Set, profiling panel (AID 1172). Note: test concentration not given here. To be noted: HepG2 viability, higher = more signal. (In general: Resazurin is reduced to fluorescent resorufin, in cell work by metabolically active cells.)
Assay [2] can be described thus: budding yeast growth changes without added modifier – OD600, strain BY4716, 24 h, basal condition, primary screen (AID 1173). To be noted: S. cerevisiae BY4716 growth, OD600, 24 h; higher = more signal, called active from +8 up or from −8 down.
The nature of assay [3]: viability profiling in MM1S myeloma cells – cell-based, resazurin fluorescence, basal, 24 h, PK04 Diversity Set, profiling panel (AID 1174).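 Note: MM1S multiple myeloma cell line; test concentration not given here.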 To be noted: higher = more signal, called active from +8 up or from −8 down.
Assay [4] addresses Dihydroorotate dehydrogenase (quinone), mitochondrial (Plasmodium falciparum (isolate 3D7)) (UniProt Q08210). The assay can be described thus: inhibition of P. falciparum DHODH – biochemical, C-terminal His tag, absorbance 600 nm, primary screen (AID 1175).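 Note: recombinant parasite enzyme with a five histidine tag at its C terminus; test concentration not given here.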 The note with it: PfDHODH enzyme, DCIP absorbance 600 nm; higher = more signal, called active from +8 up or from −8 down.
Assay [5] in a line: inhibition of PAO1 biofilm formation – strain PAO1, LB-PBS medium, absorbance 600 nm, primary screen (AID 1176). Note: test concentration not given here. The note with it: P. aeruginosa PAO1 growth/biofilm, A600, 12 h; higher = more signal.
Assay [6] can be described thus: growth modulation of vineyard yeast isolate – strain RM11-1a, OD600, basal, 24 h, primary screen (AID 1177).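 Note: cultures grown under basal conditions with no added stressor; test concentration not given here.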 To be noted: S. cerevisiae RM11-1a growth, OD600, 24 h; higher = more signal, called active from +8 up or from −8 down.
The nature of assay [7]: growth of efflux-deficient E. coli DRC39 – strain DRC39, OD650, 24 h, E. coli filamentation inducers, primary screen (AID 1178).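 Note: growth measured as culture turbidity by optical density at 650 nm; test concentration not given here.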 To be noted: E. coli DRC39 acrAB, higher = more signal, called active from +8 up or from −8 down.
A short description of assay [8]: growth of efflux-deficient E. coli DRC39 – strain DRC39, OD650, 48 h, E. coli filamentation inducers, primary screen (AID 1179).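 Note: screen aims at cell division blockers that make cells filament.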 To be noted: E. coli DRC39 delta-acrAB growth, higher = more signal, called active from +8 up or from −8 down.
Assay [9] can be described thus: viability profiling in RPMI8226 myeloma cells – cell-based, resazurin fluorescence, basal, 24 h, PK04 Diversity Set, profiling panel (AID 1180).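 Note: RPMI8826 multiple myeloma cell line at 5000 cells per well; test concentration not given here.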 The note with it: higher = more signal.
The target in assay [10] is E3 ubiquitin-protein ligase XIAP (Homo sapiens) (UniProt P98170). The assay can be described thus: small molecules binding XIAP protein – biophysical, small-molecule microarray, fluorescence 635 nm, primary screen (AID 1181).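 Note: score merges 667 nm emission and signal to noise over triplicate slides.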 The note with it: higher = more signal.

The source made the active and inactive calls. Unless noted, the rule behind the calls is not given here.

E3 ubiquitin-protein ligase XIAP (Homo sapiens), sequence (P98170 whole entry, looked up): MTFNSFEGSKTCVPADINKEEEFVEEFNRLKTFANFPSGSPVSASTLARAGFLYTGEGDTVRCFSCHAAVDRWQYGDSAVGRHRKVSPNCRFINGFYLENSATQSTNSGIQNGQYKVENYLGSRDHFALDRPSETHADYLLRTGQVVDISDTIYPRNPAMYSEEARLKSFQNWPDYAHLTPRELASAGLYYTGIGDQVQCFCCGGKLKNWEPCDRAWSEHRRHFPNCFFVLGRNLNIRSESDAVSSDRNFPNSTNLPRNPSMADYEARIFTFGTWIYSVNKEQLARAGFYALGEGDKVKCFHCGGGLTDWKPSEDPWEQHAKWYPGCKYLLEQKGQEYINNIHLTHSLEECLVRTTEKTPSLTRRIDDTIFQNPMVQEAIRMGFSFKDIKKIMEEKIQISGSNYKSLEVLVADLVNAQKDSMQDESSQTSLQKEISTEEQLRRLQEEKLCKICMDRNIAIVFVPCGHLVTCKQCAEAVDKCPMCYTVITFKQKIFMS
Dihydroorotate dehydrogenase (quinone), mitochondrial (Plasmodium falciparum (isolate 3D7)), sequence (Q08210 whole entry, looked up): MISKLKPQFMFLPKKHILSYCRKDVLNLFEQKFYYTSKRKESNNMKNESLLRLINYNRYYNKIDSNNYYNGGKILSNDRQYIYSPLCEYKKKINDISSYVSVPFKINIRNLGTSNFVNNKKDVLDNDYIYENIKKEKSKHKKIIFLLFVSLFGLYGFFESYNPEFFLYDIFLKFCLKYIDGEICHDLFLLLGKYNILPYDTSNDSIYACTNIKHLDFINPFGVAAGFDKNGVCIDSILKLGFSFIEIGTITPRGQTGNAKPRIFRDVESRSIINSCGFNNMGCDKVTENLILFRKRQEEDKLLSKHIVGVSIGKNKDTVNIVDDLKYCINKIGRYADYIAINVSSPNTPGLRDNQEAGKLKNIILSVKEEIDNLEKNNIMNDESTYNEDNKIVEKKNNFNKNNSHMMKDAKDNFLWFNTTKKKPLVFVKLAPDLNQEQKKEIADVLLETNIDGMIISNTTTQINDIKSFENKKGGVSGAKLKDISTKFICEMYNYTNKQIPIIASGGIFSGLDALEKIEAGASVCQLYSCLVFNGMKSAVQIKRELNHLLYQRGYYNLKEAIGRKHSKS

Consider `CC(C)(C)OC(=O)CC[C@]1(C(N)=O)N=C(c2ccc(OCCCO)cc2)O[C@H]1c1ccccc1CN=[N+]=[N-]`, for which the z-score in assay [1] was 0.0283; in assay [2] it was 0.632 (inactive); in assay [3] it was 0.455 (inactive); in [5], -0.568 (inactive); in assay [6], 1.55 (inactive); in [7], 2.09 (inactive). Moreover, the z-score in assay [8] is 0.64 (inactive); in assay [9], 0.282. The values for the composite z-score in [4] and in assay [10] were 0.369 (inactive) and 0.108, respectively.

`CC(=O)n1cc(C(O)C2C=CC3C(=O)N(c4ccccc4)C(=O)C3N2Nc2ccccc2F)c2ccccc21` (stereo not given): the z-score in assay [1] is 0.68; in [2], -1.34 (inactive); in assay [3], -0.223 (inactive); in assay [5] it was 1.54 (inactive); in [6], -0.86 (inactive); in assay [7], 0.8 (inactive). For the same compound, the z-score in assay [8] was 0.86 (inactive); in assay [9], 0.0072. Also, the results for the composite z-score in [4] and in [10] were -0.349 (inactive) and 0.439, respectively.

Turning to `C=CC[C@@]1(C(=O)O)N=C(c2ccc(OCCCO)cc2)O[C@@H]1c1ccccc1CN=[N+]=[N-]`, the z-score in [1] is 0.793; in assay [2], -2.58 (inactive); in [3], 0.747 (inactive); in assay [5], -0.043 (inactive); in assay [6], -0.534 (inactive); in assay [7] it was 0.8 (inactive). The values for the z-score in assay [8] and in assay [9] were 0.302 (inactive) and 1.1, respectively. Further, the composite z-score in assay [4] is -0.0013 (inactive); in [10] it was 0.565.

Turning to `CCCC=C(CCC)[C@@H](NS(=O)(=O)c1ccc(Cl)cc1)c1ccccc1`, the z-score in assay [1] is 1.1; in assay [2], 0.733 (inactive); in [3], 0.604 (inactive); in [5] it was 1.97 (inactive); in [6], -0.233 (inactive); in assay [7] it was -0.558 (inactive). Besides, the z-score in assay [8] was -1 (inactive); in assay [9], -0.321. Moreover, the composite z-score was -0.532 (inactive) in assay [4] and 0.102 in assay [10].

Consider `C=CCC(OC(C)=O)[C@@H]1[C@@H](N(Cc2ccc(-c3cccc(C(F)(F)F)c3)o2)C(=O)Cc2ccc(F)cc2)c2cc(OCCCO)ccc2N1C(=O)c1ccc2ccccc2c1` (stereo not given in full), for which the z-score in assay [1] is 0.589; in assay [2], -0.382 (inactive); in assay [3], 0.81 (inactive); in assay [5], -0.194 (inactive); in [6], -0.423 (inactive); in assay [7], 0.227 (inactive). In addition, the z-score was 0.369 (inactive) in assay [8] and 0.934 in assay [9]. Also, the composite z-score in assay [4] is -1.26 (inactive); in assay [10], -0.224.

Turning to `CC(C)C(=C=CC[C@@H](O)c1ccccc1OCCO)C[C@@H](O)c1cc(Cl)cc(Cl)c1O`, the z-score in [1] was -0.563; in assay [2] it was -4.12 (inactive); in assay [3], -1.35 (inactive); in assay [5], 0.354 (inactive); in assay [6], 0.184 (inactive); in assay [7], -0.501 (inactive). Also, the z-score in assay [8] is -0.796 (inactive); in assay [9], -0.932. The results for the composite z-score in assay [4] and in assay [10] were -2.32 (inactive) and -0.232, respectively.

Take `CN(C)CCCCNC(=O)[C@H]1C[C@H]2C(=O)NCC(=O)N2[C@H]1c1cccc(OCCO)c1`: the z-score is 1.15 in [1]; 0.425 (inactive) in [2]; 1.59 (inactive) in assay [3]; -0.711 (inactive) in [5]; 1.06 (inactive) in assay [6]; 0.779 (inactive) in [7]. Moreover, the results for the z-score in [8] and in assay [9] were 0.834 (inactive) and 0.158, respectively. Moreover, the composite z-score in [4] is -0.0392 (inactive); in assay [10], -0.0286.

In the case of `C=CCOC(=O)[C@@H]1[C@H]2C(=O)O[C@H](c3ccccc3)[C@H](c3ccccc3)N2[C@H](c2ccc(OCCOC(=O)[C@H]3C[C@H]4C(=O)NCC(=O)N4[C@H]3c3ccc(O)cc3)cc2)[C@@]12C(=O)Nc1ccc(I)cc12`, the z-score in assay [1] was -0.675; in assay [2], 2.01 (inactive); in assay [3], -0.349 (inactive); in assay [5], 3.08 (inactive); in assay [6] it was 1.28 (inactive); in [7] it was -0.0185 (inactive). For the same compound, the z-score was -0.282 (inactive) in [8] and -0.331 in assay [9]. Moreover, the composite z-score in assay [4] was -1.14 (inactive); in assay [10] it was -0.0669.

On to `[N-]=[N+]=Nc1ccccc1[C@@H]1OC(c2ccc(OCCCO)cc2)=N[C@]1(Cc1ccccc1)C(N)=O`, for which the z-score in assay [1] was 1.2; in assay [2], -0.821 (inactive); in assay [3] it was -0.622 (inactive); in assay [5] it was -0.0558 (inactive); in assay [6] it was 1.19 (inactive); in [7], 0.673 (inactive). For the same compound, the z-score in assay [8] is 0.481 (inactive); in assay [9] it was -0.589. Also, the values for the composite z-score in assay [4] and in [10] were 0.474 (inactive) and 0.0838, respectively.

With `CCOC(=O)C1=C(C(=O)OCC)N(S(=O)(=O)CC[Si](C)(C)C)[C@H](c2ccccc2)CC1`, the z-score in assay [1] is 0.95; in assay [2] it was 1.77 (inactive); in assay [3], -2.4 (inactive); in assay [5], 0.201 (inactive); in assay [6], 1.73 (inactive); in assay [7], -0.203 (inactive). For the same compound, the z-score is -0.238 (inactive) in [8] and -4.03 in assay [9]. In addition, the composite z-score in assay [4] is -0.493 (inactive); in assay [10], -0.127.

As for `CO[C@H]1O[C@H](CO)[C@@H](OC(=O)Nc2ccc(C(F)(F)F)cc2)[C@H](OC(=O)Nc2ccccc2-c2ccccc2)[C@H]1OC(=O)Nc1ccccc1-c1ccccc1`, the z-score was -5.27 in assay [1]; 1.39 (inactive) in assay [2]; -5.4 (inactive) in assay [3]; 3.43 (inactive) in assay [5]; 2.8 (inactive) in assay [6]; -0.853 (inactive) in assay [7]. In addition, the z-score was -1.25 (inactive) in [8] and -4.63 in assay [9]. Also, the composite z-score in [4] was -0.132 (inactive); in assay [10], 0.201.

Take `CCOC(=O)C[C@H]1[C@H](OC(=O)c2cc3ccccc3oc2=O)[C@@H](NC(=O)C2CCCCC2)c2cc(OCCCO)ccc2N1C(=O)Cc1ccc(OC)cc1`: the z-score in assay [1] was -0.715; in assay [2], 0.0323 (inactive); in assay [3], -0.176 (inactive); in [5], -0.234 (inactive); in [6], -0.0196 (inactive); in assay [7], -0.825 (inactive). Moreover, the z-score in assay [8] was -1.1 (inactive); in [9] it was -0.986. In addition, the figures for the composite z-score in [4] and in assay [10] were 0.427 (inactive) and 0.214, respectively.

The record behind these values is PubChem BioAssay.
